Bioassay records as filed in PubChem.
Rows were chosen to be rich in hits. Some 19% of all compounds tested hit in one or more screens of this group.
TDP1 cell CPT – growth inhibition of DT40 Tdp1-/-;hTDP1 cells with camptothecin (screen for TDP1 inhibitors). AID 686979. Potency, µM (series often up to 46.2 µM), actives largely listed as inhibitors. 420,000 compounds, 12% hits. chicken DT40 Tdp1-/-;hTDP1 cells + 20 nM CPT, ATP luminescence, 48 h; further: nearly all actives have a fitted effect of over 55% in size
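Chicken DT40 Tdp1-/- cells complemented with human TDP1, 400 cells/well, exposed to compounds plus 20 nM camptothecin for at least 48 h at 37 C; viability read as ATP content by CellTiter-Glo luminescence.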
HepG2 viability – kills HepG2 cells in TGF-b inhibitor counter-screen; 410,000 compounds, 0.76% hits; HepG2 CAGA-GFP viability, ATP luminescence, 18 h; Potency, µM (series often up to 46.1 µM), hits mostly cytotoxic
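CellTiter-Glo luminescence gave cytotoxicity after 18 hours at 37 degrees C. The cells were HepG2 CAGA-GFP in 1% FBS DMEM, stimulated with 500 pg/mL TGF-beta after compound addition. %Activity was normalised to no-cell wells (complete cell-killing) and DMSO (no toxicity), and curves were fitted and classified.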
DT40 TDP1 no CPT – qHTS for Inhibitors of human tyrosyl-DNA phosphodiesterase 1 (TDP1): qHTS in cells in absence of CPT; DT40 Tdp1-/- hTDP1 cells, no CPT, ATP luminescence, 48 h; Potency, µM (highest dose often 46.2 µM), actives largely listed as inhibitors; 420,000 compounds, 15% hits; further: nearly all actives have a fitted effect of over 55% in size
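Camptothecin absent (DMSO only). Human TDP1-complemented DT40 knockout cells, 400 cells/well, 37 °C for minimum 48 hr; ATP measured via CellTiter-Glo, 30 min dark incubation, luminescence.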
IL-1B inflam inh – inhibitors of inflammasome signaling (IL-1 beta secretion); THP-1 LPS/ATP IL-1B secretion, AlphaLISA, 16 h; active compounds read low; activity change, % at 57.5 µM; 360,000 compounds, 4.7% hits; AID 743279; in the data active means activity change below about -50%; inconclusive means mostly about -30% to -49%
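THP-1 cells pretreated 1 hr with compounds (up to 57.5 uM final), then stimulated with LPS (250 ng/mL final) plus ATP (1.25 mM final); secreted IL-1B measured by AlphaLISA after 16 hr, decreased signal indicating inhibition.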
TGFb SMAD3 inh – blocks TGF-b signaling | HepG2 CAGA-GFP TGF-b/SMAD3 reporter, GFP fluorescence, 18 h; TGF-beta stimulated, 500 pg/mL final | Potency, µM (doses to about 46.1 µM), usual class: inhibitors | AID 588855 | 410,000 compounds, 1.2% hits; further: nearly all actives have a fitted effect of over 65% in size
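Using HEPG2 CAGA-GFP reporter cells at 1000 cells/well, we pinned test compounds, stimulated with recombinant TGF-beta (500 pg/mL final) and measured total well GFP after 18 h.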
S-ASM inh – blocks human secretory acid sphingomyelinase; P17405; placental ASM, HMU-PC fluorogenic substrate, 60 min; Potency, µM (top dose mostly 57.5 µM), usual class: inhibitors; 340,000 compounds, 0.006% hits
Target sequence (P17405 47-631 limits assumed): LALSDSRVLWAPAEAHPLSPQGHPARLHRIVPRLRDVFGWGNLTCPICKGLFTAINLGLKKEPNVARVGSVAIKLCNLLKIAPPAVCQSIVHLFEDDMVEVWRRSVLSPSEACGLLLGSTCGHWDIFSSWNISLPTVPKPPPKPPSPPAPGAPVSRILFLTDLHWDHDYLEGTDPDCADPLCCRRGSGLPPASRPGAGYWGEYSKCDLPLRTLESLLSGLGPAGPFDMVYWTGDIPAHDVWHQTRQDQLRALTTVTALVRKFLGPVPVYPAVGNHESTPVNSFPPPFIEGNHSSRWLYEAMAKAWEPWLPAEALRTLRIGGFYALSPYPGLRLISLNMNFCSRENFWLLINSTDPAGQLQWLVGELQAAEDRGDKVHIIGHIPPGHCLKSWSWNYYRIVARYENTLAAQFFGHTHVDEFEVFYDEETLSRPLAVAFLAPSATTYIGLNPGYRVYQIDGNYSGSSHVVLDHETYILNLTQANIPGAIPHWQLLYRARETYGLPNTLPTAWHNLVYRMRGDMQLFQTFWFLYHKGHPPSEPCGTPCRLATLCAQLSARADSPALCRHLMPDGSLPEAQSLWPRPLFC
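HMU-PC0 cleavage (9 uM final) by human placental ASM, 60 min at 37 °C following 10 min compound exposure at RT; stopped at pH 10, fluorescence Ex 386/Em 447 nm.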
Numbers stand for hits; i = inactive; ? = inconclusive; nt = no result given; [ ] = another dose, or the depositor's remark. Unless noted, the call rests on the fitted dose curve; in most records, active means well fitted curve in the direction sought with a large enough effect; inconclusive means small, poorly fitted or top-dose-only effect, or another doubt; inactive means no such curve, though single readings can be large; an effect the other way counts as inactive or inconclusive.

SMILES	TDP1 cell CPT	HepG2 viability	DT40 TDP1 no CPT	IL-1B inflam inh	TGFb SMAD3 inh	S-ASM inh
COC(=O)C[C@H]1N(S(=O)(=O)c2ccc(C)cc2)C(C(C)C)CC1(C(=O)OC)C(=O)OC (stereo partly drawn)	?	nt	?	i	nt	nt
Nc1cc([N+](=O)[O-])cc(N)c1N	?	i	?	nt	i	nt
CCC1CN(C(=O)N2CCC(C(=O)NCCc3ccc(C)cc3)CC2)c2ccccc2O1 (stereo not drawn)	?	i	21µM	nt	i	nt
O=C(COC(=O)/C=C/c1ccccc1[N+](=O)[O-])Nc1ccc(S(=O)(=O)N2CCOCC2)cc1	i	i	i	i	i	i
CCn1nc(C)cc1C(=O)N1CCC2(CC1)c1ccccc1[C@@H](NC(=O)c1cccnc1)[C@@H]2O	i[9.04 µM]	nt	i	nt	nt	nt
O=C(c1cn(-c2ccccc2)nc1-c1cccs1)N1CCN(c2ccccn2)CC1	?	i	20.6µM	i	i	i
CSc1ncccc1C(=O)NC(C)CCc1ccccc1 (stereo not drawn)	i	i	i	i	i	i
COc1ccc(N(CC(=O)NCCSC2CCCCC2)S(=O)(=O)c2ccc(C)cc2)cc1	i	i	23µM	i	i	i
COc1ccc(S(=O)(=O)N(CC(=O)NCc2ccc(C)cc2)c2ccc(Cl)cc2)cc1	i	i	i	nt	?	nt
COc1ccc(-n2ncc3c2CC(C)(C)CC3NC(=O)c2c(C)cc(=O)oc2C)cc1 (stereo not drawn)	25.9µM	i	?	i	i	i
CC(C)COc1ccc(Nc2ncnc3ccc(Br)cc23)cc1	12µM	i	?	nt	i	nt
COc1ccc(OC)c(CC(=O)Nc2ccc3c(c2)CCC3)c1	i	i	i	i	i	i
Cc1cc(C)nc(SCC(=O)N/N=C/c2cccc([N+](=O)[O-])c2)n1	18µM	i	23µM	i	i	i
COC(=O)c1c(-c2cccs2)csc1NC(=O)c1cc(OC)c(OC)c(OC)c1	9.2µM	i	5.8µM	nt	i	nt
COc1ccc(/C(C)=N/NC(=S)NCc2ccco2)cc1	2.9µM	i	1.5µM	i	i	i
COc1cccc(OC)c1OCCCOc1c(OC)cccc1OC	i	i	?	i	i	i
O=C(Nc1ccc(N2CCC(c3ccccc3)C2)c(C(=O)O)c1)c1ccc(Cl)cc1 (stereo not drawn)	?	i	?	nt	i	nt
Oc1cccc(C(O)CNCc2ccc(OCc3ccc(Cl)cc3Cl)cc2)c1 (stereo not drawn)	?	i	14.6µM	-90.6	?	i
CN(C)c1ccc(C(=O)Nc2c(C(=O)NC(C)(C)C)oc3ccccc23)cc1	?	i	?	nt	i	nt
O=C(NCCc1ccccc1C(F)(F)F)c1cc(COc2ccccc2)on1	16µM	i	16µM	i	i	nt
O=C(Nc1nc2ccc(Cl)cc2s1)c1ccco1	i	i	?	i	i	i
CC(=O)Nc1ccc(S(=O)(=O)NCCSCc2c(Cl)cccc2Cl)cc1	?	i	?	-66	i	i
O=C(Nc1ccc(S(=O)(=O)N2CCCCC2)cc1)c1ccc(Cl)nc1	18µM	i	6.5µM	i	?	i
Cc1cc(C)c2cc(CN(CCCN(C)C)C(=S)NCc3ccccc3)c(=O)[nH]c2c1	21µM	i	?	-73	i	i
Cc1ccc(-c2cc(C(=O)N3CCN(c4ccc(F)cc4)CC3)c3ccccc3n2)o1	?	i	29.1µM	i	i	i
O=C(c1cc(F)c(F)cc1Cl)N1CCN(CCc2ccccc2)CC1	i	i	i	i	i	i
